Inconclusive results are not listed. Activity calls are given as the source filed them. Unless noted, the call rests on the fitted dose curve.
Experiments:
[1] = Nuclear factor erythroid 2-related factor 2/antioxidant responsive element (Nrf2/ARE) small molecule agonists: qHTS cell viability counter screen in human keratinocytes (AID 1919968; active means well fitted curve in the direction sought with a large enough effect in the repeat runs; an effect the other way counts as inactive or inconclusive; further: nearly all actives have a fitted effect of over 55% in size)
Procedure, shortened: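 Parallel cytotoxicity read: KeratinoSens HaCaT cells, compound treatment 23 h, viability by CellTiter-Fluor fluorescence 1 h post-reagent.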

[2] = Nuclear factor erythroid 2-related factor 2/antioxidant responsive element (Nrf2/ARE) small molecule agonists: luciferase reporter gene qHTS assay in human keratinocytes (AID 1919969); further: nearly all actives have a fitted effect of over 35% in size
[3] = molecular target: Gonadotropin-releasing hormone receptor (Homo sapiens) (UniProt P30968); test: Human gonadotropin-releasing hormone receptor (GnRHR) small molecule agonists, calcium flux assay in GnRHR-HEK293 cells (AID 1920063); further: nearly all actives have a fitted effect of over 35% in size
Procedure, shortened: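 Calcium flux, agonist mode, human GnRHR stably integrated in HEK293; dye 1 h at 37 C before compound; Ex/Em=480/540 kinetic read, 3 min; 15 concentrations, triplicate.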

[4] = molecular target: KiSS-1 receptor (Homo sapiens) (UniProt Q969F8); test: Human kisspeptin (KISS1R) small molecule agonists, calcium flux assay in KISS1R-HEK293 cells (AID 1920064; active means well fitted curve in the direction sought with a large enough effect in the repeat runs; an effect the other way counts as inactive or inconclusive)
Procedure, shortened: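 Triplicate 15-concentration series were applied to dye-loaded human KISS1R HEK293 cells, and agonist-evoked calcium fluorescence was captured for 3 min.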

[5] = G protein-coupled receptor (GPCR) small molecule agonists, calcium flux assay: HEK293 wild type cell line counter screen (AID 1920065)
Procedure, shortened: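 Non-specific calcium responders were flagged by adding DMSO-dissolved compounds to dye-loaded cells and reading 480/540 nm fluorescence each second for 3 min; ATP served as positive control.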

[6] = p53 small molecule agonists, cell-based qHTS assay with human liver microsomes (AID 1963577)
Procedure, shortened: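 p53RE-bla cells, 4,000/well, compound added after 5 h, with human liver microsomes 0.5 mg/mL and NADPH 0.5 mg/mL final; 16 h at 37 C, then LiveBLAzer 2 h RT, fluorescence.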

[7] = p53 small molecule agonists, cell-based qHTS assay with rat liver microsomes (AID 1963578)
Procedure, shortened: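 p53RE-bla cells, 4,000/well, pre-incubated 5 h, then given compounds plus rat liver microsomes (0.5 mg/mL final) and NADPH (0.5 mg/mL final). Incubation 16 h at 37 C; beta-lactamase reporter read by LiveBLAzer fluorescence after 2 h at room temperature.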

[8] = p53 small molecule agonists, cell-based qHTS assay with human liver microsomes: qHTS cell viability counter screen (AID 1963579); further: nearly all actives have a fitted effect of over 45% in size
Procedure, shortened: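 p53RE-bla cells, 4,000/well, dosed 5 hours after plating, with human liver microsomes (0.5 mg/mL final) plus NADPH (0.5 mg/mL final), 16 hours at 37 C. Viability read as CellTiter-Glo luminescence after 30 min at room temperature.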

[9] = p53 small molecule agonists, cell-based qHTS assay with rat liver microsomes: qHTS cell viability counter screen (AID 1963580); further: nearly all actives have a fitted effect of over 45% in size
Procedure, shortened: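 Cytotoxicity counter screen: intracellular ATP read by CellTiter-Glo luminescence in the p53 reporter wells. HCT-116 p53RE-bla cells were treated for 16 h at 37 C alongside rat liver microsomes and NADPH, each 0.5 mg/mL final.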

[10] = p53 small molecule agonists, cell-based qHTS assay: qHTS cell viability counter screen (AID 1963581); further: nearly all actives have a fitted effect of over 45% in size
Procedure, shortened: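 Multiplexed with the reporter read, a CellTiter-Glo step (30 min, room temperature) gauges ATP-based viability of HCT-116 p53RE-bla cells after 16 h compound incubation at 37 C.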

[11] = p53 small molecule agonists, cell-based qHTS assay (AID 1963582; active means well fitted activation curve with a large enough effect in the signal ratio in the repeat runs, not every such curve was filed as active; the % refers to the signal ratio)
Procedure, shortened: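 Beta-lactamase reporter cells (p53RE-bla) treated with compounds for 16 h at 37 C; FRET substrate, 2 h, room temperature; fluorescence intensity.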

[12] = molecular target: 5-hydroxytryptamine receptor 2A (Homo sapiens) (UniProt P28223); test: 5-hydroxytryptamine receptor 2A (HTR2A) small molecule antagonists, cell-based qHTS assay (AID 1963586); further: nearly all actives have a fitted effect of over 45% in size
Procedure, shortened: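 CHO cells stably expressing human HTR2A were plated for 18 h at 37 C, then loaded with calcium dye for 1 h. Compounds were preincubated 5 min at room temperature before DOI (4 nM solution) was added. Kinetic fluorescence was read for 3 min.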

[13] = molecular target: 5-hydroxytryptamine receptor 2A (Homo sapiens) (UniProt P28223); test: 5-hydroxytryptamine receptor 2A (HTR2A) small molecule agonists, cell-based qHTS assay (AID 1963587); further: nearly all actives have a fitted effect of over 30% in size
Procedure, shortened: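 Kinetic calcium-flux fluorescence (2 min, 1 sec intervals) after compound addition in agonist mode. HTR2A-CHO cells were cultured 18 h, then dye-loaded 1 h at 37 C.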

[14] = molecular target: Muscarinic acetylcholine receptor M1 (Homo sapiens) (UniProt P11229); test: Cholinergic receptor muscarinic 1 (CHRM1) small molecule antagonists, cell-based qHTS assay (AID 1963588); further: nearly all actives have a fitted effect of over 40% in size
Procedure, shortened: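 Compounds were tested at 15 concentrations in three independent runs. Dye-loaded CHRM1-CHO cells were exposed 5 min at room temperature before stimulation by acetylcholine added at 50nM. Intracellular calcium was read kinetically on FDSS for 3 min.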

[15] = molecular target: Muscarinic acetylcholine receptor M1 (Homo sapiens) (UniProt P11229); test: Cholinergic receptor muscarinic 1 (CHRM1) small molecule agonists, cell-based qHTS assay (AID 1963589); further: nearly all actives have a fitted effect of over 35% in size
Procedure, shortened: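 qHTS, 15-point titration, 3 independent runs: compounds pin-transferred onto dye-loaded CHRM1-CHO cells (human M1), calcium fluorescence followed every second to detect agonism.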

[16] = cAMP Responsive Elements (CRE) small molecule agonists, cell-based qHTS assay (AID 1963590)
Procedure, shortened: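 Quantitative HTS for CRE agonists: HEK 293T CRE-bla cells, overnight plating, 3 h compound incubation at 37 C/5% CO2, then 2 h room-temperature LiveBLAzer B/G FRET substrate loading.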

[17] = cAMP Responsive Elements (CRE) small molecule antagonists, cell-based qHTS assay (AID 1963591; active means well fitted inhibition curve with a large enough effect in the signal ratio in the repeat runs, not every such curve was filed as active; the % refers to the signal ratio)
Procedure, shortened: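 Fluorescence intensity from cleaved LiveBLAzer B/G substrate (2 h, room temperature) quantified CRE-bla activity in HEK 293T cells exposed 3 h to compound with 0.25 uM final NKH477.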

[18] = molecular target: Beta-2 adrenergic receptor (Homo sapiens) (UniProt P07550); test: Adrenergic beta2 receptor (ADRB2) small molecule antagonists, cell-based qHTS assay (AID 1963592); further: series mostly up to about 92 µM; nearly all actives have a fitted effect of over 50% in size
Procedure, shortened: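 Assay format: CHO-ADRB2 cells, 18-20hr seeding at 37C/5% CO2, then compound plus 1nM isoproterenol agonist mix for 0.5hr RT. Homogeneous time-resolved fluorescence cAMP detection after 1hr, expressed as 665/615 nm ratio.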

[19] = molecular target: D(2) dopamine receptor (Homo sapiens) (UniProt P14416); test: Dopamine D2 receptor (DRD2) small molecule agonists, cell-based qHTS assay (AID 1963594); further: nearly all actives have a fitted effect of over 35% in size
Procedure, shortened: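 cAMP accumulation in DRD2-HEK293 cells measured by HTRF after 1 h detection; compounds added 10 min before NKH477 (200nM […]) forskolin-analogue stimulation, 30 min at room temperature, with Ro20-1724 present at 0.1 mM final.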

[20] = molecular target: D(2) dopamine receptor (Homo sapiens) (UniProt P14416); test: Dopamine D2 receptor (DRD2) small molecule antagonists, cell-based qHTS assay (AID 1963595; active means well fitted inhibition curve with a large enough effect in the signal ratio in the repeat runs, with a control signal flat; the % refers to the signal ratio)
Procedure, shortened: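 Antagonism was scored as restored cAMP in HEK293-DRD2 cells. These cells were stimulated with 200 nM NKH477 and 12 nM quinpirole for 30 min at room temperature, in the presence of 0.1 mM Ro20-1724.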

Measured: Potency

Sequence of KiSS-1 receptor (Homo sapiens) (Q969F8 whole entry, looked up): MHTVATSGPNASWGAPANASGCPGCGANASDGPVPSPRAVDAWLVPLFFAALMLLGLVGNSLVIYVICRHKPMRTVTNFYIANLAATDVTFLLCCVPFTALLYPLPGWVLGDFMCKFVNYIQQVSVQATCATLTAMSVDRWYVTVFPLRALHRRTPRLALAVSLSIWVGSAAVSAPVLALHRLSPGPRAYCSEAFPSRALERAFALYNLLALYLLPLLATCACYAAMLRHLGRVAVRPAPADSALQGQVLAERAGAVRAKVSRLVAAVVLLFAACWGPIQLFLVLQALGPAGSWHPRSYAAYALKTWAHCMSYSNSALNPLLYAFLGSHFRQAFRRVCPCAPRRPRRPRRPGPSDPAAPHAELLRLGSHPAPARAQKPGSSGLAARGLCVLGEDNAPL
Sequence of 5-hydroxytryptamine receptor 2A (Homo sapiens) (P28223 whole entry, looked up): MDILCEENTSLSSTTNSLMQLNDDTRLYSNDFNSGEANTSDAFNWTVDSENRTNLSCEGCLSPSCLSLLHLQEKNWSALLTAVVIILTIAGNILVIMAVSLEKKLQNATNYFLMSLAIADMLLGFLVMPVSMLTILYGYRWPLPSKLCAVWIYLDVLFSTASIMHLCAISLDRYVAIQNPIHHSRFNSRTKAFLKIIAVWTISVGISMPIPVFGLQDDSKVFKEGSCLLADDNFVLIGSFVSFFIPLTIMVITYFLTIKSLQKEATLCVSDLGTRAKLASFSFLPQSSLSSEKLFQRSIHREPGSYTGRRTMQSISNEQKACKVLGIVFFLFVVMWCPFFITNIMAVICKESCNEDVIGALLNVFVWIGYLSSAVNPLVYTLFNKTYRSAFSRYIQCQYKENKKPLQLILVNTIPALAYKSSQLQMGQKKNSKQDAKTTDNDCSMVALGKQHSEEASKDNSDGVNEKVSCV
Sequence of Beta-2 adrenergic receptor (Homo sapiens) (P07550 whole entry, looked up): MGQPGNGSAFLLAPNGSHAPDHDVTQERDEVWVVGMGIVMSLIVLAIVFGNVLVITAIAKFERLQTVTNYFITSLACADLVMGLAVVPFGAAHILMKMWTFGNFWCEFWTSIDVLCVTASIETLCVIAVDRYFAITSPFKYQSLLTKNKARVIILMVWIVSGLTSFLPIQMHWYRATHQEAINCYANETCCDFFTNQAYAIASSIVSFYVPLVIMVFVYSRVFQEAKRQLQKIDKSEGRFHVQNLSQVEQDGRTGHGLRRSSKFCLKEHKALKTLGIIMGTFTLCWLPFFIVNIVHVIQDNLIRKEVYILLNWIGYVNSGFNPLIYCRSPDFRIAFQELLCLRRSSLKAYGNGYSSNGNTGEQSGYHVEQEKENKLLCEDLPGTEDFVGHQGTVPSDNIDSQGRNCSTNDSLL
Sequence of D(2) dopamine receptor (Homo sapiens) (P14416 whole entry, looked up): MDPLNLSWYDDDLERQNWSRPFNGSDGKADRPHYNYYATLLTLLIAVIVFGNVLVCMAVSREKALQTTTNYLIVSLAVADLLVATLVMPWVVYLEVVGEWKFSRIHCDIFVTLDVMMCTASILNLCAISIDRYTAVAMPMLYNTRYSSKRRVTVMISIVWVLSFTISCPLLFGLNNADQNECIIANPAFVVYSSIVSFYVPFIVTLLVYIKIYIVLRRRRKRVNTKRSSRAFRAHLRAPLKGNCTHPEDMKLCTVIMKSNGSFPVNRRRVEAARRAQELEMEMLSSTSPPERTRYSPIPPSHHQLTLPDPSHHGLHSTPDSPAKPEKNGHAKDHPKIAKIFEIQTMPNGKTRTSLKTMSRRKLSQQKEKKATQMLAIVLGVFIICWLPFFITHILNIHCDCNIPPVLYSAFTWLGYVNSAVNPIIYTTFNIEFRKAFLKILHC
Sequence of Gonadotropin-releasing hormone receptor (Homo sapiens) (P30968 whole entry, looked up): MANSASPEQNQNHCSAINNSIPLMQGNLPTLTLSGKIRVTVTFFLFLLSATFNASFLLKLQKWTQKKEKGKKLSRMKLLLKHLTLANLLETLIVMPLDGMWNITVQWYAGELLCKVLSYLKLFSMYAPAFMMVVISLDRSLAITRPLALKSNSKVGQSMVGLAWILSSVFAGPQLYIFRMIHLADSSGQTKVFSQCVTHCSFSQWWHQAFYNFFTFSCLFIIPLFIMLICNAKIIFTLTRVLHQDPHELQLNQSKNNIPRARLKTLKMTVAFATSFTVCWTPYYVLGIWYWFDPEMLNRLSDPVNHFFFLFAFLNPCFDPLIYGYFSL
Sequence of Muscarinic acetylcholine receptor M1 (Homo sapiens) (P11229 whole entry, looked up): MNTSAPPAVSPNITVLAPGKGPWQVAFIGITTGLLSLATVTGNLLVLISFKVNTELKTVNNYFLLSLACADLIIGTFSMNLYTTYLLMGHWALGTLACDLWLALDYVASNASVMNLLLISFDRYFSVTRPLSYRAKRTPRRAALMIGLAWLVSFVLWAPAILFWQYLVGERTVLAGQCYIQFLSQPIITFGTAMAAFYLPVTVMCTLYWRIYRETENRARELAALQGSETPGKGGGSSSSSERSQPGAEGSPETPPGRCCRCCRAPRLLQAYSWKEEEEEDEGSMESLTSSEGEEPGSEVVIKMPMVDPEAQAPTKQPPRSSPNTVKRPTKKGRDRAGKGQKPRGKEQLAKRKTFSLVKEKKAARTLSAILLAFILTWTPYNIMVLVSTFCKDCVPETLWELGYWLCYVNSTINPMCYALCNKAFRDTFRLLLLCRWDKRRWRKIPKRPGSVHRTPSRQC

C[N+]1([O-])CCOCC1
inactive: [1] | [2] | [3] | [4] | [5] | [6] | [7] | [8] | [9] | [10] | [11] | [12] | [13] | [14] | [15] | [16] | [17] | [18] | [19] | [20]

Cc1ccc(S(N)(=O)=O)cc1
inactive: [1] | [2] | [3] | [4] | [5] | [6] | [7] | [8] | [9] | [10] | [11] | [12] | [13] | [14] | [15] | [16] | [17] | [18] | [19] | [20]

CO[Si](CCCCl)(OC)OC
inactive: [1] | [2] | [3] | [4] | [5] | [6] | [7] | [8] | [9] | [10] | [11] | [12] | [13] | [14] | [15] | [16] | [17] | [18] | [19] | [20]

Cc1cc(O)c(Cl)cc1C
inactive: [1] | [2] | [3] | [4] | [5] | [6] | [7] | [8] | [9] | [10] | [11] | [12] | [13] | [14] | [15] | [16] | [17] | [18] | [19] | [20]

CC(=O)OCCC1CCCCC1
inactive: [1] | [2] | [3] | [4] | [5] | [6] | [7] | [8] | [9] | [10] | [11] | [12] | [13] | [14] | [15] | [16] | [17] | [18] | [19] | [20]

CCCOC(=O)C(C)O (stereo not given)
inactive: [1] | [2] | [3] | [4] | [5] | [6] | [7] | [8] | [9] | [10] | [11] | [12] | [13] | [14] | [15] | [16] | [17] | [18] | [19] | [20]

CC1=CCC(=O)O1
inactive: [1] | [2] | [3] | [4] | [5] | [6] | [7] | [8] | [9] | [10] | [11] | [12] | [13] | [14] | [15] | [16] | [17] | [18] | [19] | [20]

Reference: PubChem BioAssay (Tox21)
